Assay outcomes as filed in PubChem BioAssay.
Mcl1-Noxa inh: disrupts binding of human Mcl-1 to Noxa peptide; inhibition, % at 21.7 µM; 220,000 tested, 1.5% active; TR-FRET Mcl-1/Noxa peptide binding, 2 h;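 active = compounds that cut the protein-peptide binding signal by more than 50% relative to plate controls in a single-dose test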;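 also: His-tagged Mcl-1 with rhodamine Noxa BH3 peptide and terbium anti-His antibody; 0% = Mcl-1 plus Noxa peptide wells and 100% = peptide-only wells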
GLD-1 RNA inh: GLD-1-TGE RNA interaction inhibition (C. elegans); purified GLD-1 + fluorescein TGE RNA, fluorescence polarization; inhibition, % at 5.96 µM; AID 2280; Q17339; 320,000 tested, 0.44% active;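 active = percent inhibition above a per-plate cutoff, the plate mean of test compounds plus 3 SD, cut at about 30% in these data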;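 also: 0% = DMSO wells with GLD-1 and probe and 100% = wells lacking GLD-1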
Target sequence (Q17339 whole entry, looked up): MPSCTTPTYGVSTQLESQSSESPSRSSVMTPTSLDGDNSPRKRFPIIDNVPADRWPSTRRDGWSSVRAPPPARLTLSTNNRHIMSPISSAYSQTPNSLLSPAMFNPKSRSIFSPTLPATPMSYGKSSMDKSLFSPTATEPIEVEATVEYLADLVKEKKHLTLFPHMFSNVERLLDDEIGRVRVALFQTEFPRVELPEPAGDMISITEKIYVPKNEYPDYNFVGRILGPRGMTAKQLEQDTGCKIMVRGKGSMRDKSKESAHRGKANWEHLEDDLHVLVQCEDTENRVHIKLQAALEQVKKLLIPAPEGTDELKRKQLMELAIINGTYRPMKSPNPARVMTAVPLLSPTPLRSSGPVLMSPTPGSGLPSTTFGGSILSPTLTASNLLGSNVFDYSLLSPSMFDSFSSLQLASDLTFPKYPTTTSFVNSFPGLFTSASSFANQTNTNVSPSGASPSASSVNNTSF
MCL1-BIM inh: disrupts human MCL1 binding to BIM-BH3 peptide; AID 2057; GST-MCL1 / FITC-Bim-BH3 fluorescence polarization; inhibition, % at 10.9 µM; Q07820; 320,000 tested, 0.68% active;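 active = inhibition above the mean inhibition of all tested compounds plus 3 SD, set per campaign, cut at about 40% in these data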;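 also: 0% = DMSO wells and 100% = unlabeled Bim-BH3 peptide control; higher means more loss of mP so more displacement of Bim peptide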
Bim-Mcl-1: inhibitors of Bim-Mcl-1 interaction, human; Bead-based flow cytometry, Bim peptide-Mcl-1 binding; 190,000 tested, 0.1% active; Q07820; inhibition, % at 10 µM; in the data active = inhibition above about 40%;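 also: 0% = no compound tracer wells and 100% = peptide blocker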
Mcl1-Bid inh: Mcl-1/Bid interaction inhibition; inhibition, % at 21.7 µM; 220,000 tested, 0.97% active; TR-FRET Mcl-1/Bid-Dy647 peptide binding, 1536-well; AID 1021;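 active = compounds that cut the binding signal by more than half at the single screening dose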;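 also: His-tagged Mcl-1 with europium anti-His antibody binding Bid BH3 peptide; 0% = Mcl-1 plus peptide wells and 100% = peptide-only wells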
Bcl-xL primary: inhibitors of human Bcl-xL; Q07817; GST-Bcl-xL / FITC-Bim BH3 peptide fluorescence polarization; 320,000 tested, 0.7% active; inhibition, % at 10.9 µM;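 active = inhibition above the mean of all tested compounds plus 3 SD, cutoff set per campaign, cut at about 30% in these data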;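 also: 0% = DMSO wells and 100% = unlabeled Bim-BH3 peptide competitor; inhibitors lower millipolarization by displacing the labeled peptide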
* hit, by the source's call; ! = a repeat was not active. In the library only some 2.3% were active in any assay of this set; here they are far more common.

Screening O=C(NCc1ccccc1Br)c1cccc2c1C(=O)c1ccc(N3CCC(Cc4ccccc4)CC3)cc1S2(=O)=O returned GLD-1 RNA inh 157.0*.
For O=C(c1ccc(Cl)c(NC2=NC3CS(=O)(=O)CC3S2)c1)N1CCN(c2ccc(F)cc2)CC1 (configuration not stated) the results were GLD-1 RNA inh -3.7, MCL1-BIM inh -0.9 and Bcl-xL primary 2.1.
For COc1ccc(C(CNC(=O)c2ccc(Br)o2)N2CCN(C)CC2)cc1 (configuration not stated) the results were GLD-1 RNA inh -1.4, MCL1-BIM inh 4.3 and Bcl-xL primary 5.6.
For O=C(COC(=O)CC(NC(=O)c1ccccc1Cl)c1ccccc1)Nc1cccc(F)c1 (configuration not stated) the results were Mcl1-Noxa inh -3.0, GLD-1 RNA inh 1.5, MCL1-BIM inh 0.2, Bim-Mcl-1 -4.0, Mcl1-Bid inh 72.5* and Bcl-xL primary 4.9.
`O=C(Cc1ccc(Cl)cc1)SCc1ccccc1` gave GLD-1 RNA inh -6.9, MCL1-BIM inh -4.5 and Bcl-xL primary 0.9.
For CC(/C=N/NC(=O)CSc1nnc(SCc2ccccc2)s1)=C\c1ccco1 the results were Mcl1-Noxa inh 51.5*, GLD-1 RNA inh 1.8, MCL1-BIM inh 0.8, Bim-Mcl-1 -5.0, Mcl1-Bid inh 5.5 and Bcl-xL primary 3.2.
Cc1cccn2c(=O)c(/C=N/O)c(Nc3ccccc3F)nc12 was read as Mcl1-Noxa inh -28.5, GLD-1 RNA inh -11.0, MCL1-BIM inh -9.8, Mcl1-Bid inh 54.5* and Bcl-xL primary -6.5.
Cc1c(CC(=O)NCCCO)c(=O)oc2cc3c(cc12)CCC(C)(C)O3 was read as GLD-1 RNA inh 4.2, MCL1-BIM inh 5.0 and Bcl-xL primary 2.1.
Screening CCc1ccc[n+](-c2[nH]c(=O)sc2/C=N/N=C(\N)[O-])c1 returned Mcl1-Noxa inh 12.7, GLD-1 RNA inh 3.8, MCL1-BIM inh -0.2, Mcl1-Bid inh -29.4 and Bcl-xL primary 2.9.
For COCCNC(=O)c1noc2c1CCc1cc(OC)ccc1-2 the results were Mcl1-Noxa inh 64.6*, GLD-1 RNA inh 3.2, MCL1-BIM inh 9.0, Bim-Mcl-1 -4.0, Mcl1-Bid inh 0.6 and Bcl-xL primary 0.1.
Cn1ncc(Cl)c1C(=O)Nc1cccc(Cl)c1 was read as Mcl1-Noxa inh 52.1*, GLD-1 RNA inh 3.2, MCL1-BIM inh 20.7, Bim-Mcl-1 -1.0, Mcl1-Bid inh 3.9 and Bcl-xL primary 15.3.
`CCN1CCCC1CNc1ncnc2c1[nH]c1ccc(Cl)cc12` (configuration not stated) gave Mcl1-Noxa inh 72.6*, GLD-1 RNA inh 0.8, MCL1-BIM inh 3.2, Bim-Mcl-1 -2.0, Mcl1-Bid inh 6.2 and Bcl-xL primary 2.4.
`CC(C)(C)c1csc(NC(=O)Cc2ccc(S(=O)(=O)N3CCOCC3)s2)n1` gave GLD-1 RNA inh 21.7, MCL1-BIM inh 34.7 and Bcl-xL primary 32.8*.
`CC(=O)Nc1ccc(C(=O)Nc2nc(-c3cccnc3)cs2)cc1` gave Mcl1-Noxa inh 34.9, GLD-1 RNA inh 3.7, MCL1-BIM inh -25.9, Bim-Mcl-1 0.0, Mcl1-Bid inh -40.2 and Bcl-xL primary -18.5.
Screening CC(NC(=O)COC(=O)CNS(=O)(=O)/C=C/c1ccccc1)c1ccccc1 (configuration not stated) returned GLD-1 RNA inh 6.1, MCL1-BIM inh 0.8 and Bcl-xL primary -0.6.
`COc1cc([N+](=O)[O-])c2ncsc2c1` gave Mcl1-Noxa inh 11.5, GLD-1 RNA inh 2.1, MCL1-BIM inh -2.2, Bim-Mcl-1 -9.0, Mcl1-Bid inh 8.7 and Bcl-xL primary 3.0.
Cc1ccc(/C=C/C(=O)NCc2ccc(S(N)(=O)=O)cc2)o1 was read as Mcl1-Noxa inh 52.9*, Bim-Mcl-1 -5.0 and Mcl1-Bid inh -41.3.
O=C(COC(=O)COc1ccc(Br)cc1)Nc1ccc2c(c1)OCCO2 was read as GLD-1 RNA inh -0.2, MCL1-BIM inh -2.3 and Bcl-xL primary -1.1.
